Results published in PubChem BioAssay (NCI).
About 83,000 compounds went through this panel and 20% of them were active in at least one assay; those are over-represented in the sample as a whole.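 Negative percent growth values reflect cell death: -40 means 40% of the cells present at the start died, and -100 means all died.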 The source made the active and inactive calls. Rule for the calls: active = growth percent below 10; inactive = the rest.

Columns and labels:
Test in all cases: NCI-60 one-dose screen, 48 h (100 = growth as untreated, 0 = no growth, -100 = all killed)
Conditions in all cases: 10 µM unless noted
[1] = system: SR leukemia
[2] = system: RPMI-8226 leukemia
[3] = system: OVCAR-8 ovarian
[4] = system: OVCAR-5 ovarian
[5] = system: OVCAR-4 ovarian
[6] = system: SK-OV-3 ovarian
[7] = system: IGROV1 ovarian
[8] = system: OVCAR-3 ovarian
[9] = system: HS 578T breast
[10] = system: NCI/ADR-RES ovarian

Measured: growth

COc1ccc(NC(=O)c2ccc3c(c2)nc(-c2cc4ccccc4[nH]c2=O)n3-c2cc(C(C)(C)C)[nH]n2)cc1
inactive: [1] 84.8% | [2] 83.9% | [3] 97.6% | [4] 95.9% | [5] 86.5% | [6] 111% | [7] 80.7% | [8] 100% | [9] 80.9% | [10] 103%

COc1cc(/C=N/NC(=S)NNC(=S)NC2CCCCC2)cc(OC)c1OC
inactive: [1] 96.9% | [2] 70.1% | [3] 97.8% | [4] 106% | [5] 86.3% | [6] 110% | [7] 89.9% | [8] 103% | [9] 106% | [10] 97.5%

Cc1cc(Cl)nc(N(CCCNc2ccnc3cc(Cl)ccc23)Cc2ccco2)n1
active: [1] -13.7% | [2] -28.9% | [10] 5.99%
inactive: [3] 14.5% | [4] 31.9% | [5] 32% | [6] 40.8% | [7] 15.3% | [8] 35.7% | [9] 58.8%

NCCn1cc(-c2nc(-c3c[nH]c4ncccc34)cs2)c2cc(Br)ccc21
inactive: [1] 15.2% | [2] 43.3% | [3] 91.6% | [4] 89.4% | [5] 54.7% | [6] 90.8% | [7] 43.6% | [8] 82.4% | [9] 83.1% | [10] 90%

c1ccc2[nH]c(-c3ccc(Nc4nc(N5CCCCC5)nc(N5CCOCC5)n4)cc3)nc2c1
inactive: [3] 45.7% | [4] 73.9% | [5] 61.2% | [6] 22.5% | [7] 51.3% | [8] 10.9% | [10] 45.6%
active: [1] 9.79% | [2] 2.47% | [9] -12.6%

Cc1cc(C=O)c(C)c2c1[nH]c1ccccc12
inactive: [1] 85.5% | [2] 93.9% | [3] 93% | [4] 62.4% | [5] 87.8% | [6] 106% | [7] 97.6% | [8] 108% | [9] 107% | [10] 94.2%

Fc1ccc(NCc2nnc(-c3ccc(Cl)cc3)o2)cc1
inactive: [1] 71.1% | [2] 54.1% | [3] 79.9% | [4] 86.9% | [5] 69.2% | [6] 81.5% | [7] 51.6% | [8] 79.6% | [9] 84.6% | [10] 90.6%

CCN1CCN(c2nc(C)cc(N(CCCNc3ccnc4cc(Cl)ccc34)Cc3ccco3)n2)CC1
active: [1] -16.5% | [2] 8.04%
inactive: [3] 58.5% | [4] 79.7% | [5] 59.7% | [6] 97.2% | [7] 51.2% | [8] 53% | [9] 70.3% | [10] 55.8%

COc1ccc2c(c1)c(-c1nc(-c3cn(C)c4ncccc34)cs1)cn2CCN
inactive: [1] 27.4% | [2] 75.8% | [3] 71.1% | [4] 78.1% | [5] 41.1% | [6] 94.9% | [7] 41.8% | [8] 88.8% | [9] 85.6% | [10] 88.1%

C=COCCCCCCCCCCCCCCCCCC
inactive: [1] 94.6% | [2] 115% | [3] 96.5% | [4] 106% | [5] 109% | [6] 103% | [7] 118% | [8] 92.6% | [9] 89.3% | [10] 98.9%

CCN(CC)C(=O)CCCCCn1c2ccccc2c2c3c(c4c5ccccc5[nH]c4c21)C(=O)N(O)C3=O
active: [1] 5.8%
inactive: [2] 16.1% | [3] 20.8% | [4] 104% | [5] 56.6% | [6] 79.5% | [7] 27.6% | [8] 46.5% | [9] 71.1% | [10] 12.7%

COc1ccc(C2=NN(c3nc(-c4ccc(OC)cc4)c(C#N)c(=O)n3C)C(=O)CC2)cc1
inactive: [1] 87.2% | [2] 95% | [3] 101% | [4] 72.3% | [5] 105% | [6] 96% | [7] 96.3% | [8] 104% | [9] 94.9% | [10] 101%

COC(=O)[C@]12CC[C@@H](C)[C@H](C)[C@@H]1C1=CC[C@@H]3[C@@](C)(CC#N)C4=C(C[C@@]3(C)[C@]1(C)CC2)OC[C@]4(C)C=O
active: [1] 2.49% | [2] 2.46% | [3] 5.29% | [4] -48.3% | [6] 0.91% | [8] -59.6% | [9] -0.493% | [10] -11.3%
inactive: [5] 10% | [7] 22.9%

C=C(C)[C@@H]1CC[C@]2(/C=N/Nc3ccncc3)CC[C@]3(C)[C@H](CC[C@@H]4[C@@]5(C)CCCNC(C)(C)[C@@H]5CC[C@]43C)[C@@H]12
inactive: [1] 17.9% | [2] 28.7% | [3] 95.2% | [4] 105% | [5] 89.9% | [6] 113% | [7] 96.4% | [8] 84.5% | [9] 83.2% | [10] 94.5%

COC(=O)CCCCCn1c2ccccc2c2c3c(c4c5ccccc5[nH]c4c21)C(=O)N(O)C3=O
inactive: [1] 11.3% | [2] 22.4% | [3] 31.2% | [4] 86.6% | [5] 57.5% | [6] 70.2% | [7] 19.5% | [8] 33.2% | [9] 84.5% | [10] 23.1%

O=C1Nc2ccccc2/C1=C/c1cn(CCCn2c3ccccc3c(=O)c3ccccc32)c2ccccc12
inactive: [1] 84% | [2] 90% | [3] 85% | [4] 103% | [5] 88.1% | [6] 86.6% | [7] 45.8% | [8] 84.9% | [9] 85.2% | [10] 90.3%

Cc1ccc(/C=C(\C#N)c2cc3ccccc3n2C)cc1
active: [8] -12.6% | [10] -2.11%
inactive: [1] 25.2% | [2] 14% | [3] 38.9% | [4] 38.7% | [5] 61% | [6] 67.8% | [7] 30.5% | [9] 34.1%

O=S(=O)(NCCNc1cc(-c2cn(-c3ccccc3)nc2-c2cccc(O)c2)ccn1)c1ccc(Cl)cc1
active: [1] 2.36%
inactive: [2] 12.8% | [3] 31% | [4] 63.4% | [5] 38.2% | [6] 53.5% | [7] 44.4% | [8] 43.2% | [9] 21.2% | [10] 29.1%

Cn1cc(-c2csc(-c3cn(CCNC(=O)OC(C)(C)C)c4ccc(F)cc34)n2)c2cccnc21
inactive: [1] 65.3% | [2] 34.4% | [3] 37.9% | [4] 95.3% | [5] 43.8% | [6] 96.6% | [7] 49.4% | [8] 75.5% | [9] 84.3% | [10] 43.8%

C#Cc1cccc(NC(=O)C2CCCN(C(=O)CCl)C2)c1 (stereo not given)
inactive: [1] 10.9% [8.25 µM] | [2] 64.4% [8.25 µM] | [3] 30.1% [8.25 µM] | [4] 78.8% [8.25 µM] | [5] 68.9% [8.25 µM] | [6] 89.8% [8.25 µM] | [9] 85.6% [8.25 µM] | [10] 93.2% [8.25 µM]
active: [7] -72% [8.25 µM] | [8] 5.16% [8.25 µM]

CCC1C(=O)COC1=O (stereo not given)
inactive: [1] 99.2% | [2] 83.9% | [3] 96.6% | [4] 108% | [5] 105% | [6] 71.4% | [7] 104% | [8] 109% | [9] 99.1% | [10] 87.9%

Cc1cccc(C)c1NC(=O)CSC(=S)N1CCCCC1
inactive: [1] 101% | [2] 104% | [3] 105% | [4] 101% | [5] 106% | [6] 110% | [7] 90.7% | [8] 103% | [9] 96.8% | [10] 103%

CCC(=O)c1c(C)[nH]c(C)c1C
inactive: [1] 70.7% | [2] 113% | [3] 85.1% | [4] 48.8% | [5] 123% | [6] 93% | [7] 76.1% | [8] 115% | [9] 138% | [10] 85.3%
